# From paper PMC7862700, “An all-to-all approach to the identification of sequence-specific readers for epigenetic DNA modifications on cytosine”
# How the values were obtained:
# Assay in all cases: DAPPL (digital affinity profiling via proximity ligation, sequencing); 10 mM Tris-HCl pH 7.5, 50 mM NaCl, 1 mM DTT, 4% glycerol, room temperature, 30 min; GST-TFs on glutathione beads, 16-mer random dsDNA library, 0.1% formaldehyde crosslink after washing; high values mean tight binding
# Conditions in all cases: protein: recombinant; tags: N-terminal GST; dsDNA, one strand shown
# [1] = target: T1, FLI1 (Homo sapiens, UniProt Q01543 1-452)
# T1 sequence: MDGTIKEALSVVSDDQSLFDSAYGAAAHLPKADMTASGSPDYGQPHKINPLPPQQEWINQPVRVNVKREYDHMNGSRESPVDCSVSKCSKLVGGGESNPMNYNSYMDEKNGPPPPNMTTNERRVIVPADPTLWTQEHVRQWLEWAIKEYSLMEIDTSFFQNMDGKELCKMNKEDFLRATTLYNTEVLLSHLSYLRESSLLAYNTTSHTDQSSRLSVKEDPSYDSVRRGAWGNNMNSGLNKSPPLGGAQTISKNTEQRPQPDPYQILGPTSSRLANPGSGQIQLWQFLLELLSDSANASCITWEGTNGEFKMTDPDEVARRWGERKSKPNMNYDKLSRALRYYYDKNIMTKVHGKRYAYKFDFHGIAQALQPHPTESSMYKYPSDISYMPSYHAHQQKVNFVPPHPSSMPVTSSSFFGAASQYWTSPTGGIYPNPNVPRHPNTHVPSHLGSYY
# In short: (§1)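 Yeast served to express human transcription factors as GST fusions, which were then captured on glutathione beads and labelled with DNA barcodes. Pooled with a tag-only sample, they were incubated with 200 nmole of a 16-mer random double-stranded DNA library for 30 min at room temperature in Tris/NaCl/DTT/glycerol buffer, washed, crosslinked with 0.1% formaldehyde, ligated by proximity, amplified by PCR and sequenced. Dividing each hexamer's read frequency for a factor by its frequency for the tag-only sample gives the binding signal.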
# [2] = target: T2, ELK1 (Homo sapiens, UniProt P19419 1-428)
# T2 sequence: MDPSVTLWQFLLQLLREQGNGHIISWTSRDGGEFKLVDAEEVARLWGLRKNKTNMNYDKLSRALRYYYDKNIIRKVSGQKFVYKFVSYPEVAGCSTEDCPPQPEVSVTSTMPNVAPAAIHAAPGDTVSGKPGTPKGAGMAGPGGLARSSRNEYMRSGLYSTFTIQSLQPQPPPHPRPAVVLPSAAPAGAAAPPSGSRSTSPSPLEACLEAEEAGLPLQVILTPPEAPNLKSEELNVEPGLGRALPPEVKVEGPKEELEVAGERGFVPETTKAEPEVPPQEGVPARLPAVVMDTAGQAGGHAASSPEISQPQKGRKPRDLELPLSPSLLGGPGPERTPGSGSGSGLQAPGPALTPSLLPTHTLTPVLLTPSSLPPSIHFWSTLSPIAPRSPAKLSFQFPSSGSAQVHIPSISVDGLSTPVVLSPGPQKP
# In short: as §1
# [3] = target: T3, GABPA (Homo sapiens, UniProt Q06546 1-454)
# T3 sequence: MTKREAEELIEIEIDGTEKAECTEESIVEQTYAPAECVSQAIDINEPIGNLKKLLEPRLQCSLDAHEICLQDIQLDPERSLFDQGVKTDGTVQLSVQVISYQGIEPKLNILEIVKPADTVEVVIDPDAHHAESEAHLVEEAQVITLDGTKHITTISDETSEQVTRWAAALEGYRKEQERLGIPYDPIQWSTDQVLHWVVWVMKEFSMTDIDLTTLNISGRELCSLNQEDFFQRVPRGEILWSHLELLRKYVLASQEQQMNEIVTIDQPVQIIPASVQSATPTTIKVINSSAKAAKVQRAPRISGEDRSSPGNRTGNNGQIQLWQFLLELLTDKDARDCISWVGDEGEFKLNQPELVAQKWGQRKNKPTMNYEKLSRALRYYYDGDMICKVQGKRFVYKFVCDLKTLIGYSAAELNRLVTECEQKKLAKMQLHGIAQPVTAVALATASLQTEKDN
# In short: as §1
# [4] = target: T4, ERG (Homo sapiens, UniProt P11308 1-479)
# T4 sequence: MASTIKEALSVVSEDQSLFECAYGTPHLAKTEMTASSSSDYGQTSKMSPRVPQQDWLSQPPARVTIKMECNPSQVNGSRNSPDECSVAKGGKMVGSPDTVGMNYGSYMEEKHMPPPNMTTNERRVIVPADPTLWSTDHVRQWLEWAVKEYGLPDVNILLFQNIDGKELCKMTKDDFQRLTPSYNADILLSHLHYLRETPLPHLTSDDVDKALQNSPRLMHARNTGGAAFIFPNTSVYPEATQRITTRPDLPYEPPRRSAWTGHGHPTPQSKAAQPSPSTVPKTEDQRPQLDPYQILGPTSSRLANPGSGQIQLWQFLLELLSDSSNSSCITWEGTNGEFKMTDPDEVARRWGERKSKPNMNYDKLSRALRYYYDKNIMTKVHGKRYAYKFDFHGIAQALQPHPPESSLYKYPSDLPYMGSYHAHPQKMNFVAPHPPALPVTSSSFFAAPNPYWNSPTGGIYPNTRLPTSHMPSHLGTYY
# In short: as §1
# [5] = target: ELF1 (Homo sapiens, UniProt P32519 1-619)
# ELF1, sequence (P32519 whole entry): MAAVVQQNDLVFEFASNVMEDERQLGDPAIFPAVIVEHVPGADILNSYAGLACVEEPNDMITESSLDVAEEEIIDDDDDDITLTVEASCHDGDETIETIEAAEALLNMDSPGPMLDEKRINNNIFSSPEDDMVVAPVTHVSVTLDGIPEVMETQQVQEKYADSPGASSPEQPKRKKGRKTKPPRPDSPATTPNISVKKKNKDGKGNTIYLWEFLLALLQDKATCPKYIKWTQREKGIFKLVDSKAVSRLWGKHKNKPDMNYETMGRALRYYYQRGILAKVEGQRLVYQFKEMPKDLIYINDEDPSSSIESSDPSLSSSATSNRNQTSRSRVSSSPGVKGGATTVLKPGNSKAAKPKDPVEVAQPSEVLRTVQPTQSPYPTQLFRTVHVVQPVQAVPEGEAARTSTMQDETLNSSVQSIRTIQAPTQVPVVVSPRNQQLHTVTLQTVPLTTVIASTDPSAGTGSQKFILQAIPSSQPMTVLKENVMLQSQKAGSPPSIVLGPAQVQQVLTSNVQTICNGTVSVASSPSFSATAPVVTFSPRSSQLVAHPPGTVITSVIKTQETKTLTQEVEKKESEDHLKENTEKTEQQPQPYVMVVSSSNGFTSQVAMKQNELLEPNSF
# In short: as §1
# [6] = target: SPIB (Homo sapiens, UniProt Q01892 1-262)
# SPIB, sequence (Q01892 whole entry): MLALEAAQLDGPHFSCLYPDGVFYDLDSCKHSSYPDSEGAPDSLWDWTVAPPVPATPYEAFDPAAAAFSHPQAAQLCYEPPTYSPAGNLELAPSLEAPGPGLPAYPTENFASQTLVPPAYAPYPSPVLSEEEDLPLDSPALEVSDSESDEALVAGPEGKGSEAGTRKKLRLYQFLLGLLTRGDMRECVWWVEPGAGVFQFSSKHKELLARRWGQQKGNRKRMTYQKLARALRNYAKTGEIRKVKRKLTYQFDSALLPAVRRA
# In short: as §1
# [7] = target: T5, SPIC (Homo sapiens, UniProt Q8N5J4 1-248)
# T5 sequence: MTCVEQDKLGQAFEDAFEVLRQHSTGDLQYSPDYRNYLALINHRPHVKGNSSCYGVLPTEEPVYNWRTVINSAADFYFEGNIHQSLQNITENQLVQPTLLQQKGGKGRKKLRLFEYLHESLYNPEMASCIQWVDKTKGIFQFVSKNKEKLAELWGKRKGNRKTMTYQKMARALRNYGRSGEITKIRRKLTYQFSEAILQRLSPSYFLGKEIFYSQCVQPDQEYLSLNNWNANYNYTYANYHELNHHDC
# In short: as §1
# [8] = target: ELF4 (Homo sapiens, UniProt Q99607 1-663)
# ELF4, sequence (Q99607 whole entry): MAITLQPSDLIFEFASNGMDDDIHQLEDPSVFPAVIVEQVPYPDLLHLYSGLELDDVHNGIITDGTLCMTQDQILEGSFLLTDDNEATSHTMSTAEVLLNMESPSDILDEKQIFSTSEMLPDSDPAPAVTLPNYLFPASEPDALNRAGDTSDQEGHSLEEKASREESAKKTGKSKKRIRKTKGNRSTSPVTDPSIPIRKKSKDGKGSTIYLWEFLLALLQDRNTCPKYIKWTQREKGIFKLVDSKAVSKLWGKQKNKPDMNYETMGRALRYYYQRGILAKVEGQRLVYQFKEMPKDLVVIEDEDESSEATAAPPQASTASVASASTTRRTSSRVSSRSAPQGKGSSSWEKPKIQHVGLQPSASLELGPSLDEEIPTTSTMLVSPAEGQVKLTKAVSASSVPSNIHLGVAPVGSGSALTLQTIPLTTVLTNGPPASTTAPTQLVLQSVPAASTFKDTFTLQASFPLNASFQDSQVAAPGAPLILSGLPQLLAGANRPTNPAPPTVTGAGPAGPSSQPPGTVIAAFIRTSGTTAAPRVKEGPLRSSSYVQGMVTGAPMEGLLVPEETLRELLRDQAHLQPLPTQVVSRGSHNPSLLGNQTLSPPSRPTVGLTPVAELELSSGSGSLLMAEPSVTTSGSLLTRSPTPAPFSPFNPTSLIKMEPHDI
# In short: as §1
# [9] = target: T6, ELK4 (Homo sapiens, UniProt P28324-2 1-405)
# T6 sequence: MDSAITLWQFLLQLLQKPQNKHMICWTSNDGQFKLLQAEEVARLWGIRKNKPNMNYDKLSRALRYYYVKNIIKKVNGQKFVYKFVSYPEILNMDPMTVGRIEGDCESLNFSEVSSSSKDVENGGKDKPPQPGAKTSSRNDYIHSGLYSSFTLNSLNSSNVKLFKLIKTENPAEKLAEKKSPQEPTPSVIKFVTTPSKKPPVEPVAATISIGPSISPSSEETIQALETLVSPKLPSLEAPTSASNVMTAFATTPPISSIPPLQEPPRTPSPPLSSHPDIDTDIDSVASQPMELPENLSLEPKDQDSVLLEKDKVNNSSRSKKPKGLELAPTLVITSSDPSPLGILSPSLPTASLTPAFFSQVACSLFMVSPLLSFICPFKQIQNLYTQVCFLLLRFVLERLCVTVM
# In short: as §1
sequence,measurement,setting,value
TCAATC,binding signal,[1],"1.08 fold enrichment (6-mer frequency, TF over GST control)"
same,binding signal,[2],"1.08 fold enrichment (6-mer frequency, TF over GST control)"
same,binding signal,[3],"1.13 fold enrichment (6-mer frequency, TF over GST control)"
same,binding signal,[4],"1.04 fold enrichment (6-mer frequency, TF over GST control)"
same,binding signal,[5],"1.07 fold enrichment (6-mer frequency, TF over GST control)"
same,binding signal,[6],"1.04 fold enrichment (6-mer frequency, TF over GST control)"
same,binding signal,[7],"1.1 fold enrichment (6-mer frequency, TF over GST control)"
same,binding signal,[8],"1.06 fold enrichment (6-mer frequency, TF over GST control)"
same,binding signal,[9],"1.03 fold enrichment (6-mer frequency, TF over GST control)"
